Vaccinia mCherry: inhibitors of vaccinia virus infection (mCherry reporter signal); Potency, µM (highest dose often 36.5 µM), for the others: at the top dose activity change, negative = inhibition, actives largely listed as inhibitors; 0.63% of 310,000 active; Vaccinia virus mCherry reporter infection, fluorescence; calls by dose curve; tested in A549 cells; note: potency is the fitted concentration of half-maximal effect; nearly all actives have a fitted effect of over 35% in size
HCMV inh: human cytomegalovirus inhibition | HFF cells, HCMV-luciferase reporter, 72 h; hits give low values | activity change, negative = inhibition, % at 57.5 µM | AID 1259415 | 4.5% of 410,000 active; in the data active = activity change below about -60%; inconclusive = no clear call, values can overlap the other calls; inactive = above about -39%
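Luciferase read-out from HCMV-luciferase-infected HFFs (MOI 1 PFU/cell) 72 h post infection at 37C; compounds added after 16 h cell attachment; activity normalized between buffer-only basal and Salinomycin (10uM) inhibitor controls.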
MARV entry inh: inhibitors of Marburg virus binding or cell entry | Marburg virus pseudotyped entry inhibition, cell reporter | Potency, µM (series often up to 37.8 µM), for the others: at the highest dose activity change, negative = inhibition, hits mostly inhibitors | 1.8% of 300,000 active; calls by dose curve; tested in HEK293 cells; note: potency is the fitted concentration of half-maximal effect
LASV entry inh: blocks Lassa virus binding to or entry into cells. Lassa virus pseudotype entry inhibition, cell reporter. Potency, µM (highest dose often 37.9 µM), for the others: top-dose activity change, negative = inhibition, hits mostly inhibitors. 1.2% of 300,000 active; calls by dose curve; tested in HEK293 cells; note: potency is the fitted concentration of half-maximal effect; nearly all actives have a fitted effect of over 50% in size
FMDV inh: blocks foot and mouth disease virus; FMDV antiviral cell-based qHTS; Potency, µM (highest dose often 57.9 µM), without a hit: top-dose activity change, negative = inhibition, most hits filed as inhibitors; 1.2% of 410,000 active; calls by dose curve; tested in HEK293T cells; note: read-out not given here; potency is the fitted concentration of half-maximal effect; nearly all actives have a fitted effect of over 45% in size
Vaccinia Venus: vaccinia inhibition (Venus reporter) | 0.46% of 330,000 active | AID 720580 | Potency, µM (titrated, usually from 36.5 µM), inactives show at the top dose activity change, negative = inhibition, hits mostly inhibitors | Vaccinia virus Venus reporter expression, fluorescence; calls by dose curve; tested in A549 cells; note: potency is the fitted concentration of half-maximal effect; nearly all actives have a fitted effect of over 30% in size
Starred values were filed as active, the others as inactive; i = inactive; ? = inconclusive; . = no result given; ! = not active in a repeat; [ ] = another dose, or the depositor's remark. Rows were chosen to be rich in hits. Some 6.5% of all compounds tested hit in one or more screens of this group. % is set by controls: 0 for no effect and ±100 for the full control effect.

SMILES | Vaccinia mCherry | HCMV inh | MARV entry inh | LASV entry inh | FMDV inh | Vaccinia Venus
Cc1ccc(-c2nnc(Nc3ccccc3)c3ccccc23)cc1S(=O)(=O)N1CCOCC1 | ? | -1 | . | -14%[46.1 µM] | ? | -20%
CC1CN=C(c2ccc(Cl)cc2)c2c3ccccc3nn21 (centres undefined) | . | 26 | . | . | . | .
COc1cccc(CNc2nc(NCC3CC3)nc3ccsc23)c1 | i | -71* | . | . | -1% | -20%
COc1ccc(-c2cc(-c3ccccc3)[n+](C)c(-c3ccccc3)c2)cc1 | i | -101* | 6.3µM* | ? | ? | -11%
Cn1c(=O)c2c(nc(CN3CCN(Cc4ccccc4)CC3)n2Cc2ccc(Cl)cc2)n(C)c1=O | i | -103* | 0% | . | -9% | ?
COc1ccc(C(=O)/C=C/c2ccc(N3CCCCC3)c([N+](=O)[O-])c2)cc1 | -8% | -31 | -19% | 10% | -21% | -4%
Cc1cc(-c2ccccc2)nc(N/N=C/c2ccc(O)cc2O)n1 | ? | -17 | ? | -18%[46.1 µM] | -11% | ?
CCOC(=O)[C@@H]1[C@H]2COc3ccccc3[C@H]2N2C(=O)N(c3ccc(OC)cc3)C(=O)[C@]12C | i | -26 | . | . | -10% | 2%
CCCCN(C=O)c1c(CC)nc2ccc(C(=O)NCCc3ccccn3)cn12 | -14% | -23 | . | . | -13% | 0%
COCCNC(=O)CCCn1c(=O)c2cc(OC)c(OC)cc2n(CC(=O)c2ccc(Cl)cc2)c1=O | . | -25 | . | . | . | .
Cc1ccc2c(c1)C(=O)C(=O)N2CCOc1ccccc1 | -16% | -73* | ? | ? | 13% | -13%
Cn1cc(Cc2ccc(C(=O)N3CCCCC3)cn2)c2ccccc21 | . | 5 | . | . | . | .
COc1ccccc1C(=O)NC(C)c1cccc2ccccc12 (centres undefined) | i | -25 | ? | -17% | 0% | -16%
Cc1ccc2[nH]c(C(=O)N3CCc4c(cnc(C)c4CNC(=O)c4ccccc4F)C3)cc2c1 | 1% | . | . | . | -6% | 11%
Cc1cccc(NC(=O)[C@H](Cc2c[nH]c3ccccc23)NC(=O)[C@@H]2Cc3ccccc3CN2)c1 | 11µM* | . | . | . | -4% | 33%
CC1=NOC(=O)/C1=C/c1ccc(O)c(Br)c1 | i | 22 | 11%[46.1 µM] | 3%[46.1 µM] | 25µM* | -4%
Cn1ncc(Cl)c1C(=O)N1CCN(S(=O)(=O)c2ccc(Cl)s2)CC1 | -1% | 8 | 0% | 1% | -13% | -12%
CC(C)NC(=O)c1csc(C(O)c2cccc(N(C)C)c2)n1 (centres undefined) | . | -75* | . | . | . | .
CS(=O)(=O)N1CCCc2cc(C(=O)Nc3cccc(C(F)(F)F)c3)ccc21 | -12%[7.34 µM] | ? | -27%[46.1 µM] | ? | 25µM* | -10%[7.34 µM]
Cc1ccc(C)c(C2=NNC(=NCc3ccccc3)SC2)c1 | -8% | -66* | ? | ? | 6% | -15%
CCNC(=O)COc1ccc(/C=C2\COc3ccccc3C2=O)cc1OC | -7% | 73 | ? | 15µM* | 28µM* | -23%
CCCCC(=O)NC(c1ccc(Cl)cc1)c1ccc2cccnc2c1O (centres undefined) | 6.3µM* | -98* | 4µM* | ? | -3% | ?
CC1(C)OC(c2ccccc2)=C/C(=C\C=N\NC(=O)c2ccncc2)O1 | i[7.34 µM] | -64* | -27%[46.1 µM] | -7% | -20% | -3%[7.34 µM]
CCCN(C(=O)Cn1nc(Cc2ccncc2)c2ccccc2c1=O)c1ccccc1C | -11% | -62* | ? | ? | 2% | -4%
COc1cc(SC)ccc1C(=O)Nc1ncc(Cl)cc1Cl | -11% | 0 | -2%[46.1 µM] | ? | 37% | -1%
O=C(c1cscn1)N1CCOc2ccc(CN3CCC(Oc4cccnc4)CC3)cc2C1 | -7% | . | . | . | -15% | -5%
COc1ccc(/C=C2\SC(=S)N(CCC(=O)N3CCCCC3)C2=O)cc1 | -15% | -20 | ? | 15% | 0% | -6%
Cc1cc(C)c2sc(NNC(=O)c3ccc(S(=O)(=O)N4CCc5ccccc5C4)cc3)nc2c1 | 4.5µM* | -106* | ? | 12µM* | ? | 7.9µM*
